Assay outcomes from PubChem.
Compounds with a hit are over-represented: about 4.1% of the library has one in this group of screens.
A1 inh: caspase 3/7 activation in MEF A1-2A-BIM cells, primary screen, A1 inhibitor project, cell-based, luminescence, HTS; Caspase-Glo 3/7 luminescence, 3 h; percent of clofoctol response, vehicle zero; caspase activation, % (test concentration not listed); 330,000 tested, 0.066% active;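 active = over half of replicate activation scores above 10%, or exactly half above 10 with the replicate mean above 10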
Beta apoptosis: inhibitors of cytokine-induced beta cell apoptosis, primary screen, luminescence | protection from apoptosis, % (test concentration not listed) | 300,000 tested, 0.8% active | INS-1E cytokine-induced death, ATP luminescence, 48 h; percent of positive-control rescue, neutral wells zero;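 active = Every replicate reaches about 75%, or at least half do and their mean reaches it too, limit read from the data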;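 note: 0% = cytokine-treated negative control wells and 100% = positive control rescue; higher means more ATP so stronger rescue from cytokine killing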
aSyn UTR inh: MLPCN primary screen, SNCA 5' untranslated region | alpha-synuclein 5'UTR reporter, inhibitor activity | inhibition, % (tested at 7.5 µM) | 300,000 tested, 0.82% active; in the data active = inhibition above about 60%;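 note: H4 neuroglioblastoma cells stably carrying SNCA 5'UTR luciferase fusion; 0% = DMSO wells and 100% = positive control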
CSC inhib: cancer stem cell viability inhibitors, primary screen, luminescence; cancer stem cell-like cells viability; inhibition, % at 7.5 µM; 300,000 tested, 1.1% active; in the data active = inhibition above about 75%; tested in HMLE shEcad cells
Mdm2 MdmX PPI: inhibitors of human Mdm2-MdmX association, primary screen, cell-based, luminescence, split luciferase, SaOS-2, uHTS; 330,000 tested, 3% active; SaOS-2 split-luciferase Mdm2/MdmX complementation; Protein Mdm4 (Homo sapiens) + E3 ubiquitin-protein ligase Mdm2 (Homo sapiens), …; inhibition, % at 8 µM;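 active = inhibition of at least 50% at 8 µM in the primary screen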
Mdm2 MdmX conf: Mdm2-MdmX complex disruptors, retested hits, confirmation, luminescence, single concentration | AID 489028, 2010 | 10,000 tested, 55% active | inhibition, % at 8 µM | shares compounds with Mdm2 MdmX PPI | Mdm2-MdmX binding, luminescent assay; in the data active = inhibition above about 40%
Full FLuc ctr: full-length luciferase signal inhibition, confirmation, counter-screen for Mdm2/MdmX interaction inhibitor project, cell-based, single concentration, SaOS-2. shares compounds with Mdm2 MdmX PPI. SaOS-2 full-length luciferase counterscreen, luminescence. inhibition, % at 8 µM. 6,200 tested, 77% active. AID 504607, 2011;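 active = mean inhibition at 8 µM reaching about 37%, which flags the compound as non-specific, limit read from the data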;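 note: p53-null SaOS-2 cells with luciferase driven by a doxycycline-inducible promoter; compound on cells about two nights before reading with doxycycline added after day one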
Starred values were filed as active, the others as inactive; u = inconclusive; x = no result given.

SMILES	A1 inh	Beta apoptosis	aSyn UTR inh	CSC inhib	Mdm2 MdmX PPI	Mdm2 MdmX conf	Full FLuc ctr
O=C(C[C@H]1C/C=C\C[C@H](NC(=O)OCC2c3ccccc3-c3ccccc32)C(=O)O[C@H](c2ccccc2)CNC1=O)N[C@H](CO)Cc1ccccc1	0	35	x	x	78*	47*	56*
COc1ccc(N/C=C/C(=O)c2cc(OC)c(OC)c(OC)c2)cc1	0	31	u	68	68*	60*	57*
COc1ccc(-c2nnc(SCC(=O)Nc3sc4c(c3C#N)CCCC4)n2-c2ccccc2)cc1	0	x	34	x	78*	0	x
COC(=O)C1=C(C(=O)OC)[C@@H]2N(Cc3ccccc3)c3ccccc3[C@@]23C[C@@H](C(=O)OC)N(C(=O)COCc2ccccc2)C3=N1	0	-8	-5	3	63*	21	x
COc1cccc(/C=N/NC(=O)c2cc3c(OC)cccc3[nH]2)c1OC	1	1	-4	13	25	x	x
S=c1[nH]nc(-c2ccccc2)n1/N=C/c1ccc(-c2ccccc2Cl)o1	-1	7	37	102*	90*	90*	54*
COc1ccc(NC(=O)Cn2nnc(C(=O)Nc3ccc(F)c(Cl)c3)c2N)cc1	0	1	7	-1	59*	34	83*
CN(C)S(=O)(=O)c1ccc(S(=O)(=O)N2CCCC(C(=O)NC3CCCC3)C2)cc1 (stereo not drawn)	-1	3	-1	10	4	x	x
Cc1cc([N+](=O)[O-])ccc1NC(=O)c1csc(C)c1C	0	-1	-98	-1	-88	x	x
CN1CCC(=C2c3ccccc3C=Cc3ccccc32)CC1	-1	3	-24	-9	46	x	x
Cc1ccc(O)c(C(=O)c2cc(C#N)c(=O)n(-c3c(C)n(C)n(-c4ccccc4)c3=O)c2)c1	1	5	18	1	-21	x	x
CCC(=O)Nc1ccc(-c2cc(-c3ccccc3)nc(-c3ccc(NC(=O)CC)cc3)n2)cc1	0	17	2	-4	84*	38	64*
CC(=O)NC(c1ccc(Cl)cc1Cl)c1ccc2cccnc2c1O (stereo not drawn)	0	-6	86*	-18	68*	87*	54*
COc1ccc(/C=C2/SC(=S)N(CCC(=O)N3CCN(C)CC3)C2=O)cc1	0	-15	-17	58	12	x	x
COc1ccc(CC(=O)Nc2ccc(-c3noc(-c4ccc(Cl)cc4)n3)cc2)cc1	0	36	9	21	91*	10	x
Cc1ccc(-c2csc(NS(=O)(=O)c3cccc(F)c3)n2)o1	0	3	x	5	13	x	x
Cc1cc(=O)oc2cc(OCC(=O)Nc3nccs3)ccc12	0	1	-51	-11	-5	x	x
COc1ccc(-c2ccc(SCC(=O)N3CCN(c4ccccc4)CC3)nn2)cc1	0	-2	-11	-7	52*	10	x
CNC(=S)NCCC(c1ccccc1)c1ccccc1	0	-5	27	x	14	x	x
CC(C)(C)C(=O)N1CCN(c2ccc(NC(=O)c3ccco3)cc2)CC1	-1	0	7	x	-1	x	x
CC1CCN(S(=O)(=O)c2ccc3c(c2)C(=NO)c2cc(S(=O)(=O)N4CCC(C)CC4)ccc2-3)CC1	2	104*	x	113*	100*	100*	0
O=C1/C(=C/c2ccc(F)cc2)SC(=S)N1CC(=O)N1CCCCC1c1cccnc1 (stereo not drawn)	-1	-36	-28	15	74*	35	x
COc1cc(/C=C2/OC(=O)c3cc([N+](=O)[O-])ccc32)cc(OC)c1OC	0	0	-18	2	67*	0	x
Cc1cc(C)cc(NC(=O)Nc2ccc3c(c2)N(C)C(=O)CS3)c1	0	x	17	19	46	x	x
COc1ccc(S(=O)(=O)N(C)C[C@H]2Oc3c(NC(=O)Nc4c(C)noc4C)cccc3C(=O)N([C@@H](C)CO)C[C@H]2C)cc1	0	-7	x	x	18	x	x
SMILES	A1 inh	Beta apoptosis	aSyn UTR inh	CSC inhib	Mdm2 MdmX PPI	Mdm2 MdmX conf	Full FLuc ctr
Cc1cc(C(=O)Nc2ccc3c(c2)OCO3)no1	-1	-4	-107	-7	-40	x	x
COc1ccc(C(=O)CN2C(=O)c3ccccc3S2(=O)=O)cc1	-4	0	101*	-5	94*	95*	26
Cc1cc(C(=O)CCl)c(C)n1CCc1ccc(Cl)cc1	14*	28	27	116*	93*	69*	31
Cc1nc(Oc2ccccc2)c2ccccc2n1	-1	-8	-1	-8	-1	x	x
O=C(COc1ccc(F)cc1Cl)Nc1nc(-c2ccccn2)cs1	0	8	28	39	74*	70*	34
Cc1ccc(SCCC(=O)N/N=C/c2ccccc2O)cc1	0	42	25	22	52*	44*	47*
O=C(NC(NCC1CCCO1)C(Cl)(Cl)Cl)c1cccc2ccccc12 (stereo not drawn)	0	1	11	11	55*	29	x
CS(=O)(=O)c1ccc2nc(NC(=O)Nc3ccc(Cl)cc3)sc2c1	1	5	-1	x	50*	23	x
O=C(Nc1ccccc1)c1nc[nH]c1C(=O)NCCCCNC(=O)c1[nH]cnc1C(=O)Nc1ccccc1	-1	0	x	17	77*	45*	90*
O=C(N/N=C/c1sc2ccccc2c1O)c1ccccc1	-2	103*	82*	35	68*	67*	41*
Cc1ccc(-c2cc(C(=O)Nc3cc(C)ccc3O)no2)cc1	-2	-2	-183	15	x	x	x
COc1ccc(OC)c(C2C3=C(COC3=O)Nc3cc4c(cc32)OCO4)c1 (stereo not drawn)	x	50	89*	x	55*	68*	125*
CCc1ccc(NC(=O)CSc2n[nH]c(=O)n2C2CC2)cc1	x	x	x	x	-24	x	x
O=C(Nc1ccc(N2CCN(Cc3ccccc3F)CC2)cc1)c1ccccc1[N+](=O)[O-]	1	-2	20	1	23	x	x
